This is a sample that favours compounds with a hit; in the whole collection about 3.5% have one here.
MBD2 DNA inh: blocks human MBD2 binding to methylated DNA; TR-FRET, MBD2 binding to methylated oligonucleotide; 370,000 tested, 0.31% active; inhibition, % at 4.4 µM; Q9UBB5; in the data active means inhibition above about 13%
PG9 binder: binds the HIV-1 gp120 antibody PG9 | TR-FRET gp120-PG9 antibody binding | inhibition, % at 6.7 µM | 360,000 tested, 0.43% active; in the data active means inhibition above about 8.5%
UHRF1 binding: UHRF1 methyl-DNA binding inhibition | inhibition, % at 4.4 µM | 370,000 tested, 0.75% active | Q96T88 | UHRF1 binding to methylated oligo, TR-FRET; in the data active means inhibition above about 21%;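 further: UHRF1 SRA domain binding a hemimethylated CpG hairpin DNA probe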
DNMT1 block: inhibitors of human DNMT1 | P26358 | DNMT1 molecular beacon, Hinp1I cleavage, fluorescence | inhibition (reported as % activation of signal), % at 10 µM | 360,000 tested, 0.83% active; in the data active means inhibition above about 50%
Target sequence (P26358 504-1616 limits assumed): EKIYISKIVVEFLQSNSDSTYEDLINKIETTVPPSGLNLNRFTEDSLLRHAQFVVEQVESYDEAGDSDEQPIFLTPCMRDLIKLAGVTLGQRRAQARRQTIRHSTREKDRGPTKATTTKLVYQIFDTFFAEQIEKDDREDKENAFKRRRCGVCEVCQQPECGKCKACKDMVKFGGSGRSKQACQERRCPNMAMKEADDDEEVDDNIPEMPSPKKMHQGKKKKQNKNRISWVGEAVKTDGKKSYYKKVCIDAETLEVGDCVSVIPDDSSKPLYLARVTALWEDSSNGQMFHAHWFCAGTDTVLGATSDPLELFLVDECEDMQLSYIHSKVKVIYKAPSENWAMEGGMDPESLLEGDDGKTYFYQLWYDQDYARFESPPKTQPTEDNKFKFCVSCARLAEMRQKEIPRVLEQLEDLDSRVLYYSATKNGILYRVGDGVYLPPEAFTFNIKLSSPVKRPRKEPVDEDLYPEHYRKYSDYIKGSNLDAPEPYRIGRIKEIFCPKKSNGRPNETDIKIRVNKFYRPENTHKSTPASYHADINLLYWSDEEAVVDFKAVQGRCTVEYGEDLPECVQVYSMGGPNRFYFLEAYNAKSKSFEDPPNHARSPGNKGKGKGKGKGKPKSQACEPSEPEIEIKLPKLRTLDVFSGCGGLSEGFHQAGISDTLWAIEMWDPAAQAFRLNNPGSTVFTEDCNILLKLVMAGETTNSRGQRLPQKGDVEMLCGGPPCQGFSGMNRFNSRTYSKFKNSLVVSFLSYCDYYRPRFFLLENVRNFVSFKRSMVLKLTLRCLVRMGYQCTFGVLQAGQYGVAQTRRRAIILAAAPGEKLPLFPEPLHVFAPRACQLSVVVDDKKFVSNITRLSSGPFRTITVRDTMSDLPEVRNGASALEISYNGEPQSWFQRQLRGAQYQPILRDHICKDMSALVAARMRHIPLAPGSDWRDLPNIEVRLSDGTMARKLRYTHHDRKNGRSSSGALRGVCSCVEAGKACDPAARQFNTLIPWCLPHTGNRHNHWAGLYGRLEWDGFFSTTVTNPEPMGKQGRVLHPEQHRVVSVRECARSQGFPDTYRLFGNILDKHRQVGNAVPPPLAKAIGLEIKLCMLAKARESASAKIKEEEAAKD
rCAG binder: molecules binding r(CAG) RNA repeats | inhibition, % at 3 µM | 370,000 tested, 1.3% active | r(CAG) RNA repeat, TO-PRO-1 dye displacement fluorescence;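 active means inhibition above the plate cutoff, the mean of all test compounds on that plate plus 3 SD, cut at about 35% in these data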;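 further: higher means more dye released from RNA so lower well fluorescence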
LEDGF integ inh: blocks HIV-1 LEDGF/p75-dependent DNA integration. TR-FRET IN-LEDGF/p75 DNA integration, Eu/Cy5. inhibition, % at 3.7 µM. 370,000 tested, 0.64% active. AID 743269;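 active means inhibition above the screen-wide mean plus 3 SD, cut at about 13% in these data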;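 further: signal is the Cy5 over europium emission ratio at 671 and 618 nm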
DNMT1 interf DR: counter-screen for DNMT1 inhibitors: spectral interference, dose response. molecular beacon fluorescence. shares compounds with DNMT1 block. 200 tested, under 10 active. AID 602382. IC50, µM; call rule not given here
DNMT1 confirm: DNMT1 inhibition confirmation, single concentration | shares compounds with DNMT1 block | inhibition, % at 10 µM | AID 602385 | 2,300 tested, 8% active | DNMT1 molecular beacon HinP1I cleavage, fluorescence;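 active means average inhibition of at least 30% in the single-concentration confirmation test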
Beacon interf: counter-screen for DNMT1 inhibitors: spectral interference; shares compounds with DNMT1 block; DNMT1 molecular beacon spectral interference counterscreen, fluorescence 485/520; activation (fluorescence interference), % at 10 µM; 2,300 tested, 1% active; AID 602387;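 active means activation of at least 30% at 10 µM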;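 further: DNMT1 catalytic domain with a HinP1I cleavage step and a FAM/dabcyl DNA beacon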
Each line names hits and unclear results; the compound was inactive in the other large screens (follow-up assays come after a bar, where shown).

C[C@@H]1CN([C@H](C)CO)C(=O)CCCn2cc(nn2)CO[C@H]1CN(C)S(=O)(=O)c1cccs1	none
CC(=O)Oc1c(I)cc(I)cc1C(=O)Nc1ccc(Cl)cc1	none
CCc1cc2c(=O)n3c(nc2s1)-c1[nH]c2ccc(OC)cc2c1CC3	DNMT1 block 76 | DNMT1 confirm inactive | Beacon interf inactive
Cc1nc(C(F)(F)F)ccc1C(=O)N1CCC1(C)C(=O)NCc1ccc(Cl)cc1 (stereo not given)	none
Cc1ccc(/C=c2\sc3nc(-c4cccs4)nn3c2=O)o1	DNMT1 block 57.3 | DNMT1 confirm inactive | Beacon interf inactive
CC(C)(C)OC(=O)NCc1ccc(NC(=O)c2nc[nH]c2C(=O)NCCCCNC(=O)c2[nH]cnc2C(=O)Nc2ccc(CNC(=O)OC(C)(C)C)cc2)cc1	DNMT1 block 61 (no result: MBD2 DNA inh, PG9 binder, UHRF1 binding, rCAG binder, LEDGF integ inh) | DNMT1 confirm inactive | Beacon interf inactive
COC(=O)C1=CN(c2ccc(C)cc2)C(N)=C(C#N)C1c1ccccc1F (stereo not given)	none (no result: DNMT1 block)
COc1ccc(C(C)(C)C)cc1NC(=O)c1ccc2c(c1)SC1=NS(=O)(=O)CCN12	DNMT1 block 68.9 | DNMT1 confirm inactive | Beacon interf inactive
O=C(NCc1ccco1)c1nn2c(C(F)(F)F)cc(-c3cccs3)nc2c1Br	none
Oc1[nH]c2ccccc2c1N=Nc1ccc(F)cc1	DNMT1 block 62.7 | DNMT1 interf DR 20.4 | DNMT1 confirm 31.1 | Beacon interf inactive
O=C(NC1CC1)c1sc2cc(Cl)ccc2c1Cl	none
C=CCn1c(SCC(=O)Nc2ccccc2-c2ccccc2)nnc1-c1ccccc1	none (no result: PG9 binder, DNMT1 block)
S=c1[nH]nc(-c2cccc(Cl)c2)n1/N=C/c1ccc(-c2ccccc2Br)o1	DNMT1 block 62 | DNMT1 confirm inactive | Beacon interf inactive
CN1CCN(c2ccc(CNC(=O)c3ccc(-c4ccnn4C)c4ccoc34)cc2)CC1	DNMT1 block 75 | DNMT1 confirm inactive | Beacon interf inactive
O=C1CC(c2ccco2)CC(O)=C1C=NCC1CCNCC1 (stereo not given)	DNMT1 block 66.7 | DNMT1 confirm inactive | Beacon interf inactive
C#CCNC(=O)C[C@@H]1C[C@@]2(C(=O)OCC)CCCC=C2N(Cc2ccc3c(c2)OCO3)C1=O	none (no result: DNMT1 block)
C[C@H](CO)N1C[C@H](C)[C@@H](CN(C)Cc2ccc3cccnc3c2)OCc2cnnn2CCCC1=O	none
COc1cc(/C=C2/SC(=O)N(Cc3ccccc3Cl)C2=O)ccc1OCc1ccncc1	DNMT1 block 63.9 | DNMT1 confirm inactive | Beacon interf inactive
COc1ccc(-c2ccc3c(c2)c(Sc2ccccc2)c(-c2ccccc2)n3C)cc1	none (no result: DNMT1 block)
Cc1ccccc1-c1cc2nc(C)c(C)c(=O)n2[nH]1	DNMT1 block 84 | DNMT1 confirm inactive | Beacon interf inactive
COC(=O)c1cc(C)sc1NC(=O)CSc1ncccn1	none
COC(=O)c1ccc(CCc2cc(O)ccc2O)cc1	DNMT1 block 72.3 (no result: MBD2 DNA inh, PG9 binder, UHRF1 binding, rCAG binder, LEDGF integ inh) | DNMT1 confirm inactive | Beacon interf inactive
COc1ccccc1OCCOc1ccc(/C=C2/C(=N)N3OC(C)=CC3=NC2=O)cc1OC	DNMT1 block 88 | DNMT1 confirm inactive | Beacon interf inactive
Cc1occc1-c1nnc(SCC(=O)Nc2ccccn2)n1-c1ccccc1	none (no result: PG9 binder, DNMT1 block)
COc1ccc2nc3ccccc3nc2c1NC(=O)c1ccc(Cl)cc1Cl	DNMT1 block 56.6 | DNMT1 confirm inactive | Beacon interf 37.5
N#C/C(=C/c1ccc(OC(=O)c2ccc(Br)s2)cc1)c1nc2ccccc2[nH]1	DNMT1 block 85 | DNMT1 confirm inactive | Beacon interf inactive
C/C(=N/NC(=O)c1cc(-c2cccc([N+](=O)[O-])c2)n[nH]1)c1cccc(O)c1	DNMT1 block 88.5 | DNMT1 confirm inactive | Beacon interf inactive
CC(=O)Oc1cccc(N2C(=O)c3cccc4c([N+](=O)[O-])ccc(c34)C2=O)c1	none
CCCn1nc(NS(=O)(=O)c2cccc3nonc23)c2cc3cc(C)ccc3nc21	none
CCOC(=O)C1C(=O)CC(=O)CC1CC(C)SCC (stereo not given)	DNMT1 block 79 | DNMT1 confirm inactive | Beacon interf inactive
N#C/C(=C\c1ccc(OC(=O)c2ccc(Br)s2)cc1)c1nc2ccccc2[nH]1	DNMT1 block 82 | DNMT1 confirm inactive | Beacon interf inactive
COc1ccc(/C=C/C(=O)OCC(=O)NCC2CCCO2)cc1 (stereo not given)	none
C/C=C(/C)C(=O)Nc1cccc(C2=NOC3(C2)C[C@H](C(N)=O)N(C(=O)c2ccc(Cl)cc2)C3)c1 (stereo not given in full)	none
N#C/C(=C\c1ccc(-c2ccc([N+](=O)[O-])cc2)o1)C(=O)Nc1nc(-c2cccs2)cs1	DNMT1 block 95 | DNMT1 confirm inactive | Beacon interf inactive
O=C(O)c1ccc(NS(=O)(=O)c2cccc(C(=O)Nc3ccccc3[N+](=O)[O-])c2)cc1	none
Cc1nn(Cc2c(Cl)cccc2Cl)c(C)c1NC(=O)c1cn(-c2ccccc2)nc1-c1ccccc1	DNMT1 block 67.8 (no result: MBD2 DNA inh, PG9 binder, UHRF1 binding, rCAG binder, LEDGF integ inh) | DNMT1 confirm inactive | Beacon interf inactive
CCCCNC(=O)C[C@H]1C[C@@]2(C(=O)OC)C(=C[C@H](COCc3ccccc3)O[C@@H]2C)N(Cc2ccco2)C1=O	none (no result: PG9 binder, DNMT1 block)
COc1ccc2c(=O)c3c(=O)n(Cc4ccco4)c(-c4ccco4)nc3oc2c1	DNMT1 block 86.3 | DNMT1 confirm inactive | Beacon interf inactive
N#Cc1c(SCC(=O)Nc2nccs2)nc2c(c1-c1ccco1)CCCC2	DNMT1 block 59.8 | DNMT1 confirm inactive | Beacon interf inactive
Cn1c(=O)c2cccnc2c(=O)n1C	none
C[C@@H](C(=O)N1CCN(c2ccccc2)CC1)N1C(=O)C2CC=CCC2C1=O (stereo not given in full)	none
ClN=C1C=CC=CC1=NCl	DNMT1 block 113.5 (no result: MBD2 DNA inh, PG9 binder, UHRF1 binding, rCAG binder, LEDGF integ inh) | DNMT1 interf DR inactive | DNMT1 confirm 36.5 | Beacon interf inactive
CN(C)C(=O)Oc1ccc[n+](C)c1	DNMT1 block 60 | DNMT1 confirm inactive | Beacon interf inactive
CCOc1ccc2nc(N3C(=O)/C(=C/c4ccc(Cl)cc4)NC3=S)sc2c1	DNMT1 block 94.2 | DNMT1 confirm inactive | Beacon interf inactive
Cc1nc(SCC(=O)O)c(C#N)c2c1CCCC2	DNMT1 block 58.0 | DNMT1 confirm inactive | Beacon interf inactive
Clc1ccccc1Cn1ccc2ccc(-c3ccc4ccn(Cc5ccccc5Cl)c4c3)cc21	none (no result: PG9 binder, DNMT1 block)
N#CC(C(=O)Nc1cccc(Cl)c1)=C1Nc2ccccc2N1	none
CC1=C(C(=O)Nc2ccccc2)C(c2ccc(C)o2)n2c(s/c(=C/c3ccccc3)c2=O)=N1 (stereo not given)	DNMT1 block 84 | DNMT1 confirm inactive | Beacon interf inactive
CCCC(=O)N1CCC1(C)C(=O)NS(=O)(=O)c1cccc(C)c1 (stereo not given)	none
COc1ccc(-c2nc3ccc(Br)cn3c2CC(C)(C)C)cc1OC	none
COc1ccc(N2CCN(C(=O)C(=O)c3cc(OC)c4ccccc4c3)CC2)cc1	none (no result: DNMT1 block)
